# Only some compounds are listed: those with a hit (about 12% of all), similar ones and a draw of the others.
# PLK1 PBD block = PLK1 (human) polo-box domain binding inhibition; actives 2.8% (n = 360,000); Potency, µM, hits mostly inhibitors; P53350; Plk1 PBD binding of FITC phosphopeptide, fluorescence polarization; note: series mostly up to about 57 µM; nearly all actives have a fitted effect of over 65% in size
# PI5P4Ka inh = blocks human PI5P4K alpha kinase activity; max response, %; P48426; PI5P4Kalpha enzyme, ADP-Glo luminescence, 60 min; hits give low values; actives 1.2% (n = 330,000); active = max response of -50% or lower; inconclusive = between -30% and -50%; inactive = -30% or higher; note: value at the top dose of about 77 µM
#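 qHTS, 1536-well: enzyme/substrate mix, compound by pin tool, 5 microM ATP final; RT 60 min; ADP-Glo reagents 1 (45 min) then 2 (30 min); luminescence.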
# BAZ2B block = blocks human BAZ2B; Q9UIF8; AlphaScreen BAZ2B-H3K14Ac peptide displacement; Potency, µM (top dose mostly 114 µM), actives largely listed as inhibitors; actives 4.4% (n = 360,000); note: nearly all actives have a fitted effect of over 60% in size
#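 Multi-concentration screen (max 110 uM) measuring displacement of acetylated histone H3 peptide from BAZ2B by AlphaScreen, using 50 nM protein, 50 nM peptide and 10 ug/mL streptavidin donor plus Ni-chelate acceptor beads.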
# HP1b binding inh = inhibitors of HP1-beta chromodomain binding to methylated histone tails; P83916; AlphaScreen HP1-beta / biotin-H3K9me3 peptide binding; Potency, µM (top dose mostly 114 µM), usual class: inhibitors; actives 0.56% (n = 390,000); AID 540317; note: nearly all actives have a fitted effect of over 70% in size
#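 Compound inhibition of the preformed complex between 50 nM HP1-beta and 50 nM biotinylated H3K9me3 peptide was read by AlphaScreen. Buffer was PBS pH 7.4 with 0.01% Tween-20. Incubations ran 30 min at room temperature, with 10 ug/mL donor/acceptor beads.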
# JMJD2A Tudor inh = blocks the human JMJD2A Tudor domain | Potency, µM (titrated, usually from 114 µM), actives largely listed as inhibitors | actives 4.4% (n = 390,000) | AlphaScreen JMJD2A-Tudor / H3K4me3 peptide binding; note: nearly all actives have a fitted effect of over 50% in size
# G9a block = inhibitors of human histone lysine methyltransferase G9a | Q96KQ7 | G9a H3K9 monomethylation, AlphaScreen, 2 h | Potency, µM (doses to about 102 µM), hits mostly inhibitors | actives 8.8% (n = 350,000); note: nearly all actives have a fitted effect of over 75% in size
#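 Step 1: enzyme (final 20 nM) with compound, 15 min RT. Step 2: substrate peptide 500 nM and SAM 20 uM, 2 h RT. Step 3: anti-H3K9me1 antibody and AlphaScreen beads, 10 min, then plate read.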
# Numbers stand for hits; - = inactive; ? = inconclusive; . = no result shown; [ ] = remark or other dose. Unless noted, calls come from the whole dose curve; as a rule, active = well fitted curve in the direction sought with a large enough effect; inconclusive = small, poorly fitted or top-dose-only effect, or another doubt; inactive = no such curve, though single readings can be large; an effect the other way counts as inactive or inconclusive.
SMILES,PLK1 PBD block,PI5P4Ka inh,BAZ2B block,HP1b binding inh,JMJD2A Tudor inh,G9a block
c1ccc(C(c2ccccc2)N2CCCC3(CCNCC3)C2)cc1,.,.,.,.,.,-[12.7 µM]
C=CCn1c(-c2ccccc2[N+](=O)[O-])n[nH]c1=S,-,-,?,-,-,15.8µM
O=C(COC(=O)C1CCC(=O)N1)Nc1ccccc1OC(F)F (stereo not given),-,-,.,-,-,.
Cc1cccc(C)c1NC(=O)[C@H](C)N,.,.,.,.,.,-[21.5 µM]
COc1cccc(/C=N/n2c(-c3cc(C)[nH]n3)n[nH]c2=S)c1O,-,-,?,-,2.8µM,.
COc1ccccc1-n1c(Cc2cccs2)n[nH]c1=S,-,-,-,-,-,3.5µM
CCOc1ccc(NC(=O)CCc2nnc3n(C)c(=O)c4sccc4n23)cc1,.,.,-,-,-,-
COc1ccc(N2CCN(CCCNC(=O)c3sc4ncccc4c3-n3cccc3)CC2)cc1,.,.,35µM,-,40µM,16µM
CCOc1ccc(C(=O)/C=C/Nc2ccc(S(=O)(=O)Nc3onc(C)c3C)cc2)cc1,-,-,?,-,-,1.6µM
N#CC1=C2SCN(Cc3ccco3)CN2C(=O)CC1c1ccccc1F (stereo not given),26.7µM,.,56.2µM,44.7µM,5.01µM,0.282µM
CCN(CC)c1ccc(/C=C2\C(=O)N(c3nnc(C)c(=O)[nH]3)N=C2C)cc1,?,-,8.9µM,-,20µM,50µM
CCCOc1ccc(C(O)(CCN2CCCCC2)c2ccccc2OC)cc1 (stereo not given),-,-,-,-,-,-
O=C(Nc1nnc(-c2cccnc2)o1)c1cccc(Cl)c1,-,-,?,-,-,?
Cc1c(C(=O)O)sc2nc(/C=C/c3ccccc3OC(F)F)[nH]c(=O)c12,-,-63,71µM,?,16µM,?
CCCOC(=O)c1ccc(NS(=O)(=O)c2cccs2)cc1,-,-,-,-,-,-[12.7 µM]
C/C(=N\Nc1nncc2ccccc12)c1ccc(C(C)(C)C)cc1,-,-,56.2µM,-,-,-[2.33 µM]
COCc1cc(C)nc(OCC(=O)N/N=C/c2ccc(-c3cccc([N+](=O)[O-])c3)o2)c1C#N,.,.,-,.,.,50.1µM
Cc1ccccc1OCCNc1cc(N2CCNCC2)ccc1[N+](=O)[O-],.,.,?,.,.,32µM
CCOC(=O)c1cc(-c2ccc(F)cc2)n(CCC(=O)NCCc2ccc(C)cc2)c1C,.,.,-,-,?,?
CCc1ccc(CN2CCN(c3ncccn3)CC2)cc1,-,-,50.1µM,-,20µM,-[0.501 µM]
COC(=O)CCCCC1SCC2NC(=O)NC21O (stereo not given),?,-,2.24µM,-,0.891µM,8.91µM
CC(=O)Nc1ccc2c(c1)ncn2C,-,-,-,-,-,-
O=C(/C=C\c1ccco1)NC(=S)Nc1ccccc1O,?,-53.0,50.1µM,-,-[11.4 µM],44.7µM
CN(Cc1ccon1)C(=O)CC1C(=O)NCCN1CC(C)(C)C (stereo not given),-,-,-,-,-[11.4 µM],45µM
COc1ccc(C2/C(=C(\O)c3ccc4c(c3)OCCO4)C(=O)C(=O)N2CCCN(C)C)cc1 (stereo not given),-,-,-,-,-,?
CCOC(=O)c1sc(-c2ccc(C)cc2)c(C#N)c1C,23.8µM,-,-,-,-,39.8µM
CC/C(C)=N/NS(=O)(=O)c1ccc(C)c([N+](=O)[O-])c1,-,-,-,-,-,?
N#Cc1ccccc1,-,-,-,-,-,-[0.501 µM]

# High-throughput results deposited in PubChem BioAssay by National Center for Advancing Translational Sciences (NCATS).
